# An excerpt weighted towards active compounds, which were near 0.9% of everything screened.
# BJeLR viability: compounds reducing viability of BJeLR cells. 0.64% of 30,000 active. viability loss activity score, % (concentration not given with the values). BJeLR fibroblasts viability, CellTiterGlo ATP luminescence, 48 h; HRASV12, hTERT and SV40 LT/ST transformed; in the data active means viability loss activity score above about 50%;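 further: higher score means fewer live cells and less ATP luminescence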
# A1 inh: inhibitors of A1 | MEF A1-2A-BIM cells, caspase-Glo luminescence, 3 h; percent of clofoctol signal, DMSO as zero | caspase activation, % (concentration not given with the values) | 0.51% of 21,000 active | AID 2241;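 active means most replicate scores above 10, or exactly half above 10 with mean activity above 10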;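 further: effector caspase 3 and 7 activity cleaving a DEVD luciferin substrate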
# Numbers without * were called inactive; nt = not tested or not shown.
SMILES,BJeLR viability,A1 inh
O=C1NC(=O)C(=C/C=C/c2ccccc2)C(=O)N1,-10.5,2.4
O=C(NC(=O)c1ccccc1Cl)Nc1ccc2c(c1)S(=O)(=O)C=C2,-1.3,0.0
C[C@@H]1O[C@@H](O[C@H]2C[C@@H](O)[C@]3(CO)[C@H]4[C@H](O)C[C@]5(C)[C@@H](C6=CC(=O)OC6)CC[C@]5(O)[C@@H]4CC[C@]3(O)C2)[C@H](O)[C@H](O)[C@H]1O,103.9*,0.2
CCN1C[C@@]2(COC)C3[C@@H](OC)[C@H]4[C@@H]1[C@@]3(C1C[C@]3(O)[C@H](OC(=O)c5ccccc5)C1[C@]4(OC(C)=O)[C@@H](O)[C@H]3OC)[C@@H](OC)C[C@H]2O (stereo partly drawn),-3.0,-0.4
COc1ccc(/C=C/C(=O)C2C(=O)NC34CCCCC3C2c2ccccc2O4)c(OC)c1OC (stereo not drawn),-7.5,nt
COC[C@H]([C@@H](O)[C@@H](O)C(=O)NCC[C@@H](C)c1nc(/C=C/C[C@H]2OC3(C[C@H](O)[C@H]2C)OC([C@@H](C[C@@H](O)[C@@H](C)[C@@H](O)[C@@H](C)/C=C(C)/C(C)=C/C=C/C(C)=C\C#N)OC)[C@@H](OP(=O)(O)O)C3(C)C)co1)N(C)C (stereo partly drawn),69.5*,-3.0
COC[C@H]1OC(=O)c2coc3c2[C@@]1(C)C1=C(C3=O)C2CCC(=O)[C@@]2(C)C[C@H]1OC(C)=O (stereo partly drawn),7.0,51.9*
O=C(CCN1CCOCC1)NC=Nc1cccnc1,-1.0,0.9
COc1ccc(C(=O)O[C@H]2CC[C@@]3(C)[C@@H]4CC[C@H]5[C@]6(O)C[C@H](O)[C@@]7(O)[C@@H](CN8C[C@@H](C)CC[C@H]8[C@@]7(C)O)[C@]6(O)C[C@@]53O[C@]24O)cc1OC,-1.9,0.0
O=C(O)C1C2CC3CC(C2)CC1(n1ncc(N2CCOCC2)c(Cl)c1=O)C3 (stereo not drawn),0.0,-0.2
CC(O)CN1CC2CC(C1)c1cccc(=O)n1C2 (stereo not drawn),-1.5,0.7
C[C@@H]1O[C@@H](OC2CCC3(C)C4CCC5(C)C(C6=CC(=O)OC6)CCC5(O)C4CC[C@H]3C2)[C@H](O)[C@H](O)[C@H]1O (stereo partly drawn),100.6*,0.4
CCCC12CNCC(C)(CNC1)C2=O,-1.2,-0.4
Cc1[nH]c2ccccc2c1CCNCC(C)(C)C,-7.5,-0.4
CCOC(=O)C1=NN(c2ccc(C)cc2)C2c3cccc4cccc(c34)C12 (stereo not drawn),-1.7,-0.8
N#CC(c1ccccc1)c1ccccc1,-5.9,-0.2
COC(=O)c1ccc(OP2(=O)COc3ccccc3OC2)cc1,-1.8,-0.2
CCCCc1nc2ccccc2c(=O)n1-c1ccc(C)cc1,-1.1,-0.7
COc1cc[n+](OC(=O)N2CCCCC2)c(C)c1,4.5,-0.4
CC(C)c1cc2c(cc1O)[C@@]1(C)CCCC(C)(C)[C@@H]1CC2O (stereo partly drawn),3.8,-0.5
CC[C@@]1(O)C(=O)OCc2c1cc1n(c2=O)Cc2cc3c(O)cccc3nc2-1,106.7*,1.1
CCn1cnc2c(Nc3cccc(Cl)c3)nc(N[C@@H]3CCCC[C@@H]3N)nc21,57.3*,26.1*
C=C1C(=O)O[C@@H]2/C=C(/C)CC/C=C(/C)C[C@@H](OC(=O)/C(=C/CO)CO)C12 (stereo partly drawn),18.8,1.3
CO[C@H]1[C@H](O)[C@H](O[C@H]2CC[C@]3(C)C4CC[C@]5(C)[C@H](C6=CC(=O)OC6)CC[C@]5(O)C4CC[C@@H]3C2)O[C@@H](C)[C@@H]1O (stereo partly drawn),115.8*,0.5
CC(C)N(C(=O)SCC(Cl)=C(Cl)Cl)C(C)C,10.7,0.7
CC[C@@]12CCCN3CC[C@]4(c5cccc(OC)c5N(C(C)=O)[C@@H]4CC1)[C@H]32,3.2,-0.4
CSC1=NN1c1cc(C)nc(N)n1,-6.8,0.9
CO[C@H]1[C@H](O)[C@@H](O[C@H]2CC[C@]3(C=O)C4CC[C@]5(C)[C@@H](C6=CC(=O)OC6)CC[C@]5(O)C4CC[C@@H]3C2)O[C@@H](C)[C@@H]1O (stereo partly drawn),133.0*,0.2

# Screens from PubChem BioAssay.
